From PubChem BioAssay (NCI)
Compounds without any hit were thinned out: in the full panel of roughly 83,000, 20% have a hit.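 Values shown are percent growth following 48 h exposure of cells in 96-well plates to a single concentration of compound; below 10 was considered active.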 The source made the active and inactive calls.

tested on: HL-60(TB) leukemia; test: NCI-60 one-dose screen, 48 h (100 = growth as untreated, 0 = no growth, -100 = all killed); details: 10 µM unless noted

Row | SMILES | growth
1 | CC(C)=CC[C@@H]1CC2(CC=C(C)C)C(=O)C(OC3(C(=O)c4ccccc4)C(=O)C4(CC=C(C)C)C[C@@H](CC=C(C)C)C(C)(C)C(CC=C(C)C)(C4=O)C3=O)(C(=O)c3ccccc3)C(=O)C(CC=C(C)C)(C2=O)C1(C)C (stereo not given in full) | -47.7% (active)
2 | COc1ccc(-c2nnc(N3CCN(C(=O)CN4CCN(c5ccc(Cl)cc5)CC4)CC3)nc2-c2ccc(OC)cc2)cc1 | -37.4% (active)
3 | CN(C)CCOc1ccccc1NC1=C(Cl)C(=O)C(Nc2ccccc2OCCN(C)C)=C(Cl)C1=O | -18.9% (active)
4 | CC(C)OC(=O)c1ccc2n1CCCc1cnc(Nc3ccccc3)nc1-2 | 79.1% (inactive)
5 | CCSc1ncc(Br)c(Sc2nc(N)nc3nc[nH]c23)n1 | 87.8% (inactive)
6 | CC[C@H](CO)Nc1nc(NCc2ccccc2)n2ncc(C(C)C)c2n1 | -38.2% (active)
7 | CC(C)[C@@H](C)/C=C/[C@@H](C)[C@H]1CCC2=C3C=CC4=CC(=O)CC[C@]4(C)[C@H]3CC[C@@]21C | 93.9% (inactive)
8 | CN(C)c1ccc(/C=C\c2ccnc3ccccc23)cc1 | 26.1% (inactive)
9 | CCN(CC)CCC(=O)Nc1cccc2c1C(=O)c1c(c(O)c3ccccc3c1O)C2=O | 27.8% (inactive)
10 | Cc1ccnc2c1ccc1c(C)ccnc12 | -5.64% (active)
11 | CCOC(C=O)OCC | 104% (inactive)
12 | CNc1nc2ncc(-c3c(C)noc3C)cc2n1Cc1ccccc1 | 8.97% (active)
13 | CC(C)(C#N)c1cc(C(=O)Nc2cc(Nc3ncccc3-c3ncnc4nc[nH]c34)ccc2F)cc(C(F)(F)F)c1 | 35.3% (inactive)
14 | CCOC(=O)n1cc(-c2nonc2-c2cn(C)c3ccccc23)c2ccccc21 | 1.6% (active)
15 | O=C(Nc1nc(-c2ccccc2)nc2c1sc(=S)n2-c1ccccc1)C(F)(F)F | 94.5% (inactive)
16 | Cc1nc2sc(C(=O)Nc3cccc4ccccc34)c(N)c2cc1C(=O)c1ccccc1 | -50.6% (active)
17 | COc1cc(/C=N/NC(=O)c2cnn3c2NC(c2ccccc2)C3)cc(OC)c1OC (stereo not given) | 81.1% (inactive)
18 | CC(C)(C)c1cc(O)c(C(C)(C)C)cc1O | 35.1% (inactive)
19 | C[C@@H](NC(=O)c1ncnc(N)c1Cl)c1ncc(C(=O)Nc2cc(C(F)(F)F)c(Cl)cn2)s1 | 35.4% (inactive)
20 | CCNCCCn1c2c(c3ccc(Cl)cc3c1=O)C(=O)c1cc(OC)cnc1-2 | -42.9% (active)

Row | SMILES | growth
21 | CCN(CC)CCOC(=O)Nc1c(C(C)C)cccc1C(C)C | 101% (inactive)
22 | O=c1cc(/C(=C2/C=CC=N2)c2ccc[nH]2)c2cc(Cl)ccc2o1 | 85.2% (inactive)
23 | N#Cc1ccc(OC(=O)Nc2ccc(Cl)c(Cl)c2)cc1 | 64.2% (inactive)
24 | COc1ccc(-n2nc3c(c2-c2ccc(OC)c(OC)c2)-c2oncc2CC3)cc1 | 88.4% (inactive)
25 | CN(C)c1ccc(N=Nc2ccc(Br)cn2)c(O)c1 | -41.4% (active)
26 | CO[C@@H]1[C@H](N(C)C(=O)c2ccccc2)C[C@@H]2O[C@]1(C)n1c3ccccc3c3c4c(c5c6ccccc6n2c5c31)C(=O)NC4=O | 78.9% (inactive)
27 | Oc1ccc(/C=C/c2ccccc2)cc1 | 34.1% (inactive)
28 | CCCCNc1cc(-c2cn[nH]c2-c2cc(C)cc(OC)c2)nc(-c2cccnc2)n1 | 105% (inactive)
29 | COc1cc(C(=O)NC(=S)Nc2ccc3ccccc3c2)cc(OC)c1OC | 97.1% (inactive)
30 | CCCCC#Cc1c(I)n(C2OC(CO[Si](C)(C)C(C)(C)C)C3OC(C)(C)OC32)c(=O)[nH]c1=O (stereo not given) | -29.4% (active)
31 | COc1cc2c3c(c4c5ccccc5[nH]c4c2c(OC)c1OC)C(=O)N(O)C3=O | 51.7% (inactive)
32 | Cn1cc(-c2nnc(-c3cn(C)c4ncccc34)s2)c2ccccc21 | 27.8% (inactive)
33 | O=C1/C(=C/c2ccc(O)cc2)COc2ccc(O)cc21 | 96.2% (inactive)
34 | COC(=O)/C=C1/SC(=Nc2ccc([N+](=O)[O-])cc2)N(CCc2c[nH]c3ccc(O)cc23)C1=O | 32.2% (inactive)
35 | O=C1CCC/C=C\C[C@H]2C=CC(=O)/C2=C/C[C@H](C/C=C\CC(F)(F)F)O1 | -16.6% (active)
36 | COC(=O)[C@@H]1[C@H](O)[C@H](C)[C@H](O)[C@@](C)(O)/C=C\C=C(C)C(=O)Nc2c(C)c(OC(C)=O)c3c(c2O)C(=O)C(C)=C2OCOC(=C23)C(C)=C[C@@](C)(O)[C@H](O)[C@@H](C)[C@H]1OC(C)=O | 71.2% (inactive)
37 | CCc1ccc(Nc2ncnc3c2cnn3-c2cccc(Br)c2)cc1 | 114% (inactive)
38 | COc1cc(/C=C2\CN(C)C/C(=C\c3cc(CN4CCCCC4)c(O)c(OC)c3)C2=O)cc(CN2CCCCC2)c1O | 11% (inactive)
39 | CC1=NN(c2ccc(S(=O)(=O)O)cc2Cl)C(=O)C1 | 143% (inactive)
40 | CCOC(=O)c1csc(NC(=O)COc2ccc(/C=C3\Oc4ccccc4C3=O)cc2)n1 | 7.24% (active)
